Columns and labels:
Experiment in all cases: SPOT peptide array binding signal intensity (averaged, normalized) (arbitrary units (background-subtracted, floor 0; scale differs between SH3 domains)); higher = stronger binding of the SH3 domain to the peptide
AgAbp1 = target: AgAbp1
Summary of the method: (§1)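 E. coli BL21(DE3) was used to express GST-fused SH3 domains from four yeast species, which were then purified on glutathione Sepharose. These were incubated at 10 μg/ml in TBS-based blocking buffer overnight at 4°C on cellulose membranes carrying synthetic 15-mer peptides, in which cysteines were replaced by serines. Binding signal is the replicate average of normalized, background-subtracted spot intensity, in arbitrary units that differ between domains.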

AgBbc1 = target: AgBbc1
Summary of the method: as §1

AgBem1-D1 = target: AgBem1-D1
Summary of the method: as §1

AgBzz1-D1 = target: AgBzz1-D1
Summary of the method: as §1

AgBzz1-D2 = target: AgBzz1-D2
Summary of the method: as §1

AgCyk3 = target: AgCyk3
Summary of the method: as §1

AgFus1 = target: AgFus1
Summary of the method: as §1

AgHof1 = target: AgHof1
Summary of the method: as §1

AgHse1 = target: AgHse1
Summary of the method: as §1

AgLsb1 = target: AgLsb1
Summary of the method: as §1

AgLsb4 = target: AgLsb4
Summary of the method: as §1

AgMyo5 = target: AgMyo5
Summary of the method: as §1

AgNbp2 = target: AgNbp2
Summary of the method: as §1

AgRvs167 = target: AgRvs167
Summary of the method: as §1

AgSho1 = target: AgSho1
Summary of the method: as §1

AgSla1-D1-D2 = target: AgSla1-D1-D2
Summary of the method: as §1

AgSla1-D3 = target: AgSla1-D3
Summary of the method: as §1

CaAbp1-D1 = target: CaAbp1-D1
Summary of the method: as §1

CaAbp1-D2 = target: CaAbp1-D2
Summary of the method: as §1

CaBbc1 = target: CaBbc1
Summary of the method: as §1

CaBem1-D1 = target: CaBem1-D1
Summary of the method: as §1

CaBzz1-D1 = target: CaBzz1-D1
Summary of the method: as §1

CaBzz1-D2 = target: CaBzz1-D2
Summary of the method: as §1

CaCyk3 = target: CaCyk3
Summary of the method: as §1

CaFus1 = target: CaFus1
Summary of the method: as §1

CaHof1 = target: CaHof1
Summary of the method: as §1

CaHse1 = target: CaHse1
Summary of the method: as §1

CaLsb1 = target: CaLsb1
Summary of the method: as §1

CaLsb4 = target: CaLsb4
Summary of the method: as §1

CaMyo5 = target: CaMyo5
Summary of the method: as §1

CaNbp2 = target: CaNbp2
Summary of the method: as §1

CaRvs167 = target: CaRvs167
Summary of the method: as §1

CaRvs167-3 = target: CaRvs167-3
Summary of the method: as §1

CaSho1 = target: CaSho1
Summary of the method: as §1

CaSla1-D1-D2 = target: CaSla1-D1-D2
Summary of the method: as §1

CaSla1-D3 = target: CaSla1-D3
Summary of the method: as §1

ScAbp1 = target: ScAbp1
Summary of the method: as §1

In the case of NMLKKKPLKKPLKRF, the “SPOT peptide array binding signal intensity” value (AgAbp1) is reported as 2990, the “SPOT peptide array binding signal intensity” value (AgBbc1) is reported as 12.5 and the “SPOT peptide array binding signal intensity” value (AgBem1-D1) is reported as 382. For the same binder, the “SPOT peptide array binding signal intensity” value (AgBzz1-D1) was 48, the “SPOT peptide array binding signal intensity” value (AgBzz1-D2) was 48 and the “SPOT peptide array binding signal intensity” value (AgCyk3) was 1. The “SPOT peptide array binding signal intensity” value (AgFus1) was 450, the “SPOT peptide array binding signal intensity” value (AgHof1) was 75 and the “SPOT peptide array binding signal intensity” value (AgHse1) was 924. For the same binder, the “SPOT peptide array binding signal intensity” value (AgLsb1) was 1, the “SPOT peptide array binding signal intensity” value (AgLsb4) was 84 and the “SPOT peptide array binding signal intensity” value (AgMyo5) was at most 0. For the same binder, the “SPOT peptide array binding signal intensity” value (AgNbp2) was 275, the “SPOT peptide array binding signal intensity” value (AgRvs167) was 6.17 and the “SPOT peptide array binding signal intensity” value (AgSho1) was 363. For the same binder, the “SPOT peptide array binding signal intensity” value (AgSla1-D1-D2) was 415, the “SPOT peptide array binding signal intensity” value (AgSla1-D3) was 10 and the “SPOT peptide array binding signal intensity” value (CaAbp1-D1) was 2870. For the same binder, the “SPOT peptide array binding signal intensity” value (CaAbp1-D2) was 4760, the “SPOT peptide array binding signal intensity” value (CaBbc1) was 98.5 and the “SPOT peptide array binding signal intensity” value (CaBem1-D1) was 268. For the same binder, the “SPOT peptide array binding signal intensity” value (CaBzz1-D1) was 208, the “SPOT peptide array binding signal intensity” value (CaBzz1-D2) was 225 and the “SPOT peptide array binding signal intensity” value (CaCyk3) was 18. For the same binder, the “SPOT peptide array binding signal intensity” value (CaFus1) was 2320, the “SPOT peptide array binding signal intensity” value (CaHof1) was at most 0 and the “SPOT peptide array binding signal intensity” value (CaHse1) was 226. The “SPOT peptide array binding signal intensity” value (CaLsb1) was 4.5, the “SPOT peptide array binding signal intensity” value (CaLsb4) was 506 and the “SPOT peptide array binding signal intensity” value (CaMyo5) was 27.5. The “SPOT peptide array binding signal intensity” value (CaNbp2) was 438, the “SPOT peptide array binding signal intensity” value (CaRvs167) was 47.7 and the “SPOT peptide array binding signal intensity” value (CaRvs167-3) was 44. The “SPOT peptide array binding signal intensity” value (CaSho1) was 612, the “SPOT peptide array binding signal intensity” value (CaSla1-D1-D2) was 586 and the “SPOT peptide array binding signal intensity” value (CaSla1-D3) was 370. The “SPOT peptide array binding signal intensity” value (ScAbp1) was 1040.
